This note sets out measurements from PubChem BioAssay (EPA / NIEHS).

SMILES strings stand for the structures. Activity calls are given as the source filed them. The calls were made as follows: active = hit-call score of the fitted dose curve at least 0.9, where 1 is the maximum; inactive = score below 0.9.

Sequence of Retinoic acid receptor alpha (Homo sapiens) (P10276 whole entry, looked up): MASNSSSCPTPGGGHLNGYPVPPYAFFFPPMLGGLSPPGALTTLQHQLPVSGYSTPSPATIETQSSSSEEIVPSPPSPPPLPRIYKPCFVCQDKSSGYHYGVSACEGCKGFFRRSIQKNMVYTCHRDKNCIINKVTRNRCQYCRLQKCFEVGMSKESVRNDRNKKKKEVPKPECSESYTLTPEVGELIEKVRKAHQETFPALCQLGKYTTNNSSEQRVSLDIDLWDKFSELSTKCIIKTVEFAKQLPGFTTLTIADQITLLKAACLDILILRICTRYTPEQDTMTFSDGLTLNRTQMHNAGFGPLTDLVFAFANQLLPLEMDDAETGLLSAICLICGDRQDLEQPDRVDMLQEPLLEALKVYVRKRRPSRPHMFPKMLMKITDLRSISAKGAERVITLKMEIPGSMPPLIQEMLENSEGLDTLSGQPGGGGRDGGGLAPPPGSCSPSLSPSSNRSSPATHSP

For the assay, the target named is Retinoic acid receptor alpha (Homo sapiens) (UniProt P10276). The assay can be described thus: ATG_DR5_RAR_CIS: Attagene CIS-FACTORIAL HepG2 Assay for human Retinoic Acid Receptor Alpha (RARE), DR5 submotif (AID 2282934).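 As to AC50: reporter responds to endogenous RAR alpha beta and gamma in HepG2 not RARA alone.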 The settings on record: HepG2 Attagene cis-factorial RARE DR5 reporter, mRNA; actives raise or lower the signal. On the procedure:
ATG_CIS is a cell-based, multiplexed-readout assay that uses HepG2, a human liver cell line, with measurements taken at 24 hours after chemical dosing in a 24-well plate.ATG_DR5_RAR_CIS is one of 52 assay component(s) measured or calculated from the ATG_CIS assay. It is designed to make measurements of mRNA induction, a form of inducible reporter, as detected with fluorescence intensity signals by Reverse transcription polymerase chain reaction (RT-PCR) and Capillary electrophoresis technology.Data from the assay component ATG_DR5_RAR_CIS was analyzed into 1 assay endpoint. This assay endpoint, ATG_DR5_CIS, was analyzed with bidirectional fitting relative to DMSO as the negative control and baseline of activity. Using a type of inducible reporter, measures of mRNA for gain or loss-of-signal activity can be used to understand the reporter gene at the transcription factor-level as they relate to the gene RARA and RARB and RARG. Furthermore, this assay endpoint can be referred to as a primary readout, because this assay has produced multiple assay endpoints where this one serves a reporter gene function. To generalize the intended target to other relatable targets, this assay endpoint is annotated to the nuclear receptor intended target family, where the subfamily is non-steroidal.
Human liver HepG2 cells are transiently transfected with multiple reporter transcription units (MRTUs) in 6-well plates using FuGene 6 reagent (Roche; 3 ml FuGene/1 mg DNA). The MRTU constructs are regulated by a cis-regulating element (promoter). […] A major difference between the CIS and TRANS system is that in CIS activities of endogenous TFs are measured, whereas the TRANS assay evaluates changes in activities of exogenous, chimeric NR-Gal4 proteins. […] At the end of 24 hour incubation, total RNA was isolated using TriZol reagent (Invitrogen). The isolated RNA is then reverse-transcribed using oligo(dT) primer and Mo-MLV reverse transcriptase (Invitrogen) with DNAse I (Ambion) treatment for 30 min. The one-tenth of the produced cDNA was amplified by PCR using Taq DNA polymerase (Invitrogen) and two reporter sequence-specific primers. The PCR products were fluorescently labeled by primer extension with 6-arboxyfluorescein (6-FAM) 5'-labeled reporter sequence-specific primer (2 min at 95 C, 20 s at 68 C and 10 min at 72 C) and these products were digested with 5U of HpaI (New England Biolabs) for 2h at 37 C. The fragments were purified using Qiaquick PCR columns (Qiagen), analyzed on an ABI 3130xL genetic analyzer (Applied Biosystems) with peak positions identified by using a set of X-rhodamine (ROX)-labeled MapMarker1000 molecular weight standards (BioVentures). The raw capillary electrophoresis data was processed using Attagraph software (Attagene).
Consider `CNS(=O)(=O)C(F)(F)C(F)(F)C(F)(F)C(F)(F)C(F)(F)C(F)(F)C(F)(F)C(F)(F)F`, for which the compound was classed as inactive.

The term AC50 denotes the concentration giving half of the maximal activity seen. As for `CCCCCCCC/C=C\CCCCCCCC(=O)OCC(O)CO` (stereo not given), the AC50 is 20.5 µM (active).

Turning to `O=C(O)C(F)(F)OC(F)(F)C(F)(F)OC(F)(F)C(F)(F)OC(F)(F)F`, the compound was called inactive.

With `O=C1OC(=O)c2ccc3c4c(ccc1c24)C(=O)OC3=O`, the call was inactive.

With `CCCCC(CC)COC(=O)c1ccc(N(C)C)cc1` (stereo not given), the call was inactive.

As for `O=C(Cl)C(F)(F)C(F)(F)C(F)(F)C(F)(F)C(F)(F)C(F)(F)F`, the result was inactive.

On to `CC(C)Nc1ccc(NC(C)C)c2c1C(=O)c1ccccc1C2=O`, for which the result was inactive.

With `O=C(O)C(F)(F)C(F)(F)C(F)(F)OC(F)(C(F)(F)F)C(F)(F)F`, the result was inactive.

Consider `OCCCCC(F)(F)C(F)(F)C(F)(F)C(F)(F)F`, for which the call was inactive.

`OC(O)C(F)(F)C(F)(F)F`: the call was inactive.

Take `O=C(c1ccccc1)c1ccc(Cl)cc1`: the result was inactive.

Turning to `Cc1cnccn1`, the call was inactive.

With `CC1CCCCC1`, the outcome was inactive.

In the case of `CC(C)C(=O)OCc1ccccc1`, the call was inactive.

On to `C=CC(=O)OCC(F)(F)C(F)(F)C(F)(F)C(F)(F)C(F)(F)C(F)(F)C(F)(F)C(F)F`, for which the AC50 was 36.9 µM (active).

As for `NC(=O)C(F)(F)C(F)(F)C(F)(F)C(F)(F)C(F)(F)C(F)(F)C(F)(F)F`, the result was inactive.

`CCCCCCCCCCCCCC[P+](CCCC)(CCCC)CCCC`: the result was inactive.

Turning to `O=C(O)CCC(F)(F)C(F)(F)C(F)(F)F`, the compound was called inactive.

Consider `CCC(=O)OC(C)c1ccccc1` (stereo not given), for which the compound was called inactive.

Turning to `NCC(F)(F)C(F)(F)C(F)(F)C(F)(F)C(F)(F)C(F)(F)C(F)(F)C(F)(F)F`, the outcome was inactive.

Regarding `O=c1cccc[nH]1`, the outcome was inactive.

For `CC(C)OC=O`, the compound was called inactive.

Turning to `O=C1C=CC(=O)N1c1ccccc1`, the call was inactive.

For `C=C(C)C(=O)OCC(F)(F)C(F)(F)C(F)(F)C(F)F`, the result was inactive.

For `CCC/C=C/CO`, the result was inactive.

`CCCCOC(=O)C(C)O` (stereo not given): the compound was classed as inactive.

Regarding `C[Si](Cl)(Cl)CCC(F)(F)C(F)(F)C(F)(F)C(F)(F)C(F)(F)C(F)(F)F`, the compound was classed as inactive.

Turning to `CC1=CC2C3C=CC(C3)C2C1C` (stereo not given), the compound was classed as inactive.

Consider `O=c1[nH]cccc1O`, for which the compound was called inactive.

In the case of `CC1=CCC(=O)O1`, the compound was classed as inactive.

Turning to `COC(F)(C(F)F)C(F)(F)F` (stereo not given), the result was inactive.

As for `CSc1ccc(Cl)cc1`, the compound was classed as inactive.

`O=S(=O)(OCC(F)(F)F)C(F)(F)C(F)(F)C(F)(F)C(F)(F)F`: the AC50 was 17.6 µM (active).

On to `CCOC(=O)C1CC(=O)C(=C(O)C2CC2)C(=O)C1` (stereo not given), for which the compound was called inactive.

Regarding `Cc1cc(C)c(O)c(C(C)(C)C)c1`, the compound was classed as inactive.

On to `CCN(CC)c1ccc(C=O)c(O)c1`, for which the compound was classed as inactive.

As to `O=S(=O)(Cl)C(F)(F)C(F)(F)C(F)(F)C(F)(F)C(F)(F)C(F)(F)C(F)(F)C(F)(F)F`, the compound was called inactive.

In the case of `Brc1ccccn1`, the outcome was inactive.

Consider `CCc1cccc(C)c1N(C(=O)C(=O)O)C(C)COC` (stereo not given), for which the compound was called inactive.

For the compound `C=C(C)CCCC`, the result was inactive.
